Laboratory results published in PubChem BioAssay AID651735 (Southern Research Specialized Biocontainment Screening …, 2012).
The source made the active and inactive calls. The rule behind the calls is not given here.

Test: Vero 76 cell cytotoxicity, cytotoxicity control for VEEV inhibitor project, set 8 (AID 651735)
Details: Vero 76 cells viability; series mostly up to 50 µM

Structure (SMILES) | outcome
O=c1c2cc(F)c(F)cc2nc(CN2CCNCC2)n1-c1ccccc1 | inactive
COc1ccc(CNc2nc(=O)c3cccnc3s2)cc1 | inactive
CN1CCN(C)C(=Nc2ccc([N+](=O)[O-])cc2C(=O)Nc2ccccc2)C1 | inactive
CCN1CCN(C2c3ncccc3C(=O)N2c2ccccc2)CC1 (stereo not drawn) | inactive
COc1ccc(Nc2nc(=O)c3cccnc3s2)cc1 | inactive
CN1CCN(C)C(=Nc2ccc(C#N)cc2C(=O)Nc2ccccc2)C1 | inactive
O=c1c2cc([N+](=O)[O-])ccc2nc(CN2CCCNCC2)n1-c1ccccc1 | inactive
CCN1CCN(Cc2nc3ccc(-c4ccccn4)cc3c(=O)n2-c2ccccc2)CC1 | inactive
COc1ccc(NC(=O)c2cc([N+](=O)[O-])ccc2N=C2CN(C)CCN2C)cc1 | inactive
O=c1c2cc([N+](=O)[O-])ccc2nc(CN2CCCNC2)n1-c1ccccc1 | inactive
CN(c1ccc(OCc2ccccc2)cc1)c1nc(=O)c2cccnc2s1 | inactive
CN1CCN(C)C(=Nc2ccc([N+](=O)[O-])cc2C(=O)Nc2ccccc2F)C1 | inactive
CCN1CCN(Cc2nc3ccc([N+](=O)[O-])cc3c(=O)n2-c2ccccc2F)CC1 | inactive
